Measured values taken from PubChem BioAssay AID687001 (Broad Institute, 2013).
Results with a measured potency or affinity are listed apart.

These compounds were tested against Protein S100-A4 (Homo sapiens) (UniProt P26447) (assay: S100A4-myosin IIA binding inhibitor potency, dose response, biochemical, fluorescence polarization, cherry-picked hits (AID 687001;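 also: 0% = DMSO neutral control wells and -100% = TFP positive control wells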)). Conditions: FP, S100A4/TAMRA-myosin IIA peptide binding; series mostly up to 11 µM; activity change, negative = inhibition: at the top concentration;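 active = signal-lowering compounds whose fitted half-maximal concentration is at or below twice the top tested dose in every run; inconclusive = runs disagree, flat 30 to 70% inhibition, or poor curve fit; inactive = the rest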.
Protein S100-A4 (Homo sapiens), sequence (P26447 whole entry, looked up): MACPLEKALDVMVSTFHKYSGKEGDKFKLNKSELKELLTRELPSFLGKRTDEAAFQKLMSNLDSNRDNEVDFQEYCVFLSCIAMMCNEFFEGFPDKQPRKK

Activity change, negative = inhibition, inactive:
Cc1csc(=O)n1CC(=O)OCc1nnc(-c2ccc(Cl)cc2)o1 20.9%, Cc1ccc(C(=O)NC2CC(=O)N(c3ccc4c(c3)OCCO4)C2)cc1[N+](=O)[O-] (centres undefined) -1.36%, COc1cccc(S(=O)(=O)N2CC[C@@H]3[C@@H](CO)Nc4ccc(C#Cc5ccccc5)cc4[C@@H]32)c1 25.1%, C[C@@H]1CN([C@@H](C)CO)C(=O)c2cccc(NS(=O)(=O)c3ccc(F)cc3)c2O[C@H]1CN(C)C(=O)NC1CCCCC1 1.57%, Cc1ccccc1OCC(=O)Nc1ccc(S(=O)(=O)N2CCCC2)cc1 7.83%, COC(=O)c1ccc2c(=O)n(CCCCCC(=O)NC3CCCCC3)c(=O)[nH]c2c1 2.1%, Cc1ccc(S(=O)(=O)NCC[C@@H]2CC[C@H](NC(=O)Nc3cccc(F)c3)[C@@H](CO)O2)cc1 0.251%, Cn1c(=O)[nH]c(=O)c2c1nc(SCC(=O)O)n2CCOc1ccccc1 3.41%, COCCn1c(SCC(=O)Nc2ccc(NC(C)=O)cc2)nc2ccccc2c1=O -1.93%, NC1=NC(=O)C(CC(=O)c2ccc(Cl)cc2)S1 (centres undefined) 1.05%, Cc1cccc(-c2oc3ccc(-c4ccc5c(c4)OCO5)cc3c2-c2ccc(OC3CCCCO3)cc2)c1 (centres undefined) 3.18%, CS(=O)(=O)Nc1cccc(C2=NN(C(=O)c3ccc(F)cc3)C(c3cccs3)C2)c1 (centres undefined) -0.791%, C[C@@H]1CN([C@@H](C)CO)C(=O)c2cccc(NC(=O)C3CC3)c2O[C@@H]1CN(C)S(C)(=O)=O 0.87%, CC(C)(O)C#Cc1ccc([C@H]2[C@H](CO)N3CCCCN(C(=O)c4ccc(F)cc4)C[C@@H]23)cc1 16.9%
